Hit rate of the full screen: of about 200,000 compounds, about 18,000 (9%) were called active. The sample holds actives, similar compounds and a random draw of the others, so the mix is not that of the screen. Unmarked numbers belong to inactive results. No stated cut-off is given here; in the data, active means inhibition above about 50%; inactive means the rest.

This assay can be described thus: antileishmanial activity against promastigotes – primary screen (AID 1063).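 Further: promastigotes grown with compound for 44 hours at 28 °C.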 As to conditions: Leishmania major promastigotes, resazurin fluorescence viability; at 10 µM; stronger effect = higher value. Background: The colour change of resazurin is a common sign of viable cells or microbes.
By inhibition is commonly meant the relative decrease from the control value, in per cent. For `CCOc1ccc2c(c1)C(c1ccc(C)cc1)=NNC(c1ccc(C)cc1)=N2`, the inhibition was 17.4%.

Regarding `O=C(NCc1ccncc1)C(=O)NCc1ccco1`, the inhibition is -7.02%. `O=C(Nc1nc(-c2cccnc2)cs1)c1ccccc1F`: the inhibition is -2.37%. Regarding `CCOC(=O)C1CCCN(C(=O)/C=C/c2ccc(OC)cc2)C1` (stereo not given), the inhibition was 7.27%. As to `CN(Cc1ccccn1)Cc1nc(-c2ccc(Cl)cc2)no1`, the inhibition is -2.18%. Regarding `CC1=C(C)CC(C(=O)NC(C)CCc2ccccc2)C(C(=O)O)C1` (stereo not given), the inhibition is 17.2%. `Cc1cc(C)c2c3c(sc2n1)C(c1ccccc1)C(C#N)=C(N)O3` (stereo not given): the inhibition is 100% (active).

Regarding `NS(=O)(=O)c1ccc(N2C(=O)C3C4CC(C(Br)C4Br)C3C2=O)cc1` (stereo not given), the inhibition was -1.02%. To `NC(=O)COc1ccc(NC(=O)c2ccccc2-c2ccccc2)cc1` belongs 10.2%; to `O=C(N/N=C/c1ccc([N+](=O)[O-])o1)c1cn(-c2ccccc2)nc1-c1ccc(F)cc1`, 63.2% (active).

For `Cc1ccccc1NC(=O)Cn1c(=O)n(CC2CCCO2)c(=O)c2ccccc21` (stereo not given), the inhibition is -7.76%.

Turning to `CCN(CC)C(=O)C(=O)c1cn(CC(=O)NCc2ccc3c(c2)OCO3)c2ccccc12`, the inhibition was -5.27%. On to `O=C(c1ccc(F)cc1)N1CCC(n2nnc3ccccc32)CC1`, for which the inhibition is 1.08%.

Regarding `Cc1nnc(SCC(=O)N2CCN(c3ccccc3)CC2)n1-c1ccccc1`, the inhibition is 5.01%. To `Cc1ccc(N/C=C/C(=O)c2ccccc2)cc1C` belongs 66% (active). With `OC(c1nnc(-c2ccccc2)o1)c1cccs1` (stereo not given), the inhibition was 0.18%. With `Cc1ccc(COc2ccc(C(=O)NN)cc2)cc1` the figure was -1.34%; with `COCCn1c(C)cc(C(=O)CSc2nc3ccccc3c(=O)n2C(C)COC)c1C` (stereo not given), 15.4%.

Take `Cc1ccc(S(=O)(=O)N(C)C)cc1NC(=O)COC(=O)C1COc2ccccc2O1` (stereo not given): the inhibition was 4.18%. With `CCc1ccc(-n2c(=S)sc3c(=O)n(-c4ccccc4OC)c(=S)[nH]c32)cc1` the figure was -0.77%; with `CCCC(C(=O)NCc1ccco1)N(C(=O)CNS(=O)(=O)c1ccccc1)C1CCCC1` (stereo not given), 60% (active). For `CCOc1ccc(/C=N/Nc2nncc(-c3ccccc3)n2)cc1OC`, the inhibition is -2.97%. With `COc1cccc(OCCOc2cccc(/C=N/n3cnnc3)c2)c1` the figure was 3.61%; with `NC(N)=N/N=C/c1ccc(OCc2ccc(Cl)cc2Cl)cc1`, 101% (active); with `CCOc1cc(/C=N/NC(=O)c2ccc(CSc3nncn3C)cc2)ccc1OCC(=O)N1CCOCC1`, -1.61%.

The values are drawn from PubChem BioAssay AID1063 (University of Pittsburgh Molecular Library Screening Center, 2008).
